# CD11b adhes inh: inhibitors of CD11b/CD18 adhesion to fibrinogen, primary screen, K562 cells, luminescence; Integrin beta-2 (Homo sapiens) + Integrin alpha-M (Homo sapiens), P05107+P11215; ATPlite luminescence; Mn2+ added to activate the integrin; inhibition, % at 10 µM; 93,000 compounds, 0.54% hits; AID 1497, 2009;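 active means primary inhibition of 50% or more at 10 µM, then 40% or more on retest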
# Mac1 fbg enh: enhancers of CD11b/CD18 adhesion to fibrinogen, primary screen, K562 cells, luminescence; ATPlite luminescence; activation, % at 10 µM; 93,000 compounds, 0.07% hits; AID 1499, 2009;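 active means 10 µM primary screen giving 50% or more activity, confirmed by 40% or more on retest at that dose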
# FAK blocker: FAK kinase inhibitors, primary screen, biochemical; biochemical FAK kinase activity assay; inhibition, %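 (tested at 7 µM)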; 97,000 compounds, 0.84% hits; AID 727, 2007; in the data active means inhibition above about 19%;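 further: 0% = DMSO and 100% = reference compound high control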
# Target sequence (Q05397 whole entry, looked up): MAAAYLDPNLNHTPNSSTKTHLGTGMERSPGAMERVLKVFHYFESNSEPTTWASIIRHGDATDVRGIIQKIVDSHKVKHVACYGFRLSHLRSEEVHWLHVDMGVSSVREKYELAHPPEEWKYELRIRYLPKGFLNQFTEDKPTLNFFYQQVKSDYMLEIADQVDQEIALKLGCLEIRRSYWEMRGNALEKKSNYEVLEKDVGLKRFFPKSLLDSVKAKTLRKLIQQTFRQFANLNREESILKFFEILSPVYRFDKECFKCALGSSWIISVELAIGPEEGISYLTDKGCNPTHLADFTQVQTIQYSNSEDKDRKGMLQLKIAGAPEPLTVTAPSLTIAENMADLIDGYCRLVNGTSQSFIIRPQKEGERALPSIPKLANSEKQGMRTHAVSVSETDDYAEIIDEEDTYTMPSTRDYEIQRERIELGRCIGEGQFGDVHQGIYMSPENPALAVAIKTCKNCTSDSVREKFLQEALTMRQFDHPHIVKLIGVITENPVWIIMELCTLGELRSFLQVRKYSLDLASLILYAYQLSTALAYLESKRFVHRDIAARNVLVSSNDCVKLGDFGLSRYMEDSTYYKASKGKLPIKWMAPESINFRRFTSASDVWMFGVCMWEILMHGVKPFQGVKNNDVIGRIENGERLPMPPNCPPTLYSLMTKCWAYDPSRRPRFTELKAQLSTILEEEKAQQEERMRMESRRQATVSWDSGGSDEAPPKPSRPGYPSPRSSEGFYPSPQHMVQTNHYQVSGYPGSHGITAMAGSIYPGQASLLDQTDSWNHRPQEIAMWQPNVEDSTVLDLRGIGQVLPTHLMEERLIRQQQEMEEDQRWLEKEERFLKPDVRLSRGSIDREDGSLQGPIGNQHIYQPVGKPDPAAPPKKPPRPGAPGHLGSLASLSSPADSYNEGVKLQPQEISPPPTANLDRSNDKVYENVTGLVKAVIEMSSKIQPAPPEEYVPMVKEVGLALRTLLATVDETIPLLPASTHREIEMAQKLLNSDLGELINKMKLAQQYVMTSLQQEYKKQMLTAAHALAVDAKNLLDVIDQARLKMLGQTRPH
# ERb coact inh: inhibitors of ERβ-SRC1 coactivator interaction, primary screen, biochemical, TR-FRET, ERβ LBD, SRC-1 peptide; 86,000 compounds, 1.3% hits; Estrogen receptor beta (Homo sapiens), Q92731; inhibition, % at 25.6 µM; TR-FRET ER-beta LBD / SRC1-Cy5 peptide binding; receptor agonist-loaded with 1 µM estradiol;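 active means compounds whose percent inhibition of the receptor-coactivator binding signal exceeds about 50% in the single-dose screen, limit read from the data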;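 further: 0% = receptor plus peptide wells without compound and 100% = peptide-only wells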
# ERa coact pot: enhancers of ERα–SRC-1 coactivator binding, primary screen, biochemical, TR-FRET, ERα LBD, low estradiol | coactivator binding (% of control), % at 25.6 µM | Estrogen receptor (Homo sapiens), P03372 | TR-FRET ERalpha-LBD/SRC-Cy5 coactivator binding, 2 h; 100 = basal binding, no effect | 86,000 compounds, 1.3% hits; in the data active means activity above about 200%;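 further: binding measured in presence of low estradiol as agonist stimulus; 0% = peptide alone without receptor and 100% = receptor with peptide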
# ERa SRC1 inh: ERα–SRC-1 coactivator interaction inhibitors, primary screen, biochemical, TR-FRET, ERα LBD, estradiol-bound | TR-FRET ER-alpha LBD / SRC-1 peptide | Estrogen receptor (Homo sapiens), P03372 | 86,000 compounds, 1.7% hits | inhibition, % at 25.6 µM; in the data active means inhibition above about 50%;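 further: 0% = receptor plus peptide control and 100% = peptide only without receptor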
# * = called active by the depositor; . = no result shown; [ ] = another dose, or the depositor's remark. Shown are actives, neighbours in structure and some others; about 3.5% of the full set was active somewhere.
SMILES,CD11b adhes inh,Mac1 fbg enh,FAK blocker,ERb coact inh,ERa coact pot,ERa SRC1 inh
O=c1c(O)c(-c2cccs2)oc2ccc(Cl)cc12,-13,-4,9,7,76,7
CCC(O)CNc1nc(-n2nc(C)cc2C)nc2sc3c(c12)CCCC3 (stereo not given),-3,2,.,-1,203*,1
O=C(Oc1ccc(N2C(=O)CCC2=O)cc1)c1ccco1,-2,-1,0,4,103,60*
CC/C(=N\OC(=O)c1ccc(OC(C)C)cc1)c1ccc(C)cc1,80*,-7,2,.,.,.
O=c1[nH]c2ccc(Cl)cc2c(-c2ccccc2)c1N1CCN(c2ccccn2)CC1,5,0,.,30,260*[fluorescence artefact?],13
COc1cc(NC(=O)CSc2ncnc3c2cnn3Cc2ccccc2)cc(OC)c1,64*,0,0,-4,142,9
Cc1cc(NS(=O)(=O)c2ccc(CC(C)C)cc2)no1,-9,-1,1,-6,98,-3
CC(Oc1ccc(Cl)cc1Cl)C(=O)NC1=NN(c2ccccc2)C(=O)C1 (stereo not given),14,-3,13,.,.,.
O=C1CC(c2ccc(S(=O)(=O)NCc3ccncc3)cc2)CN1 (stereo not given),-11,0,-5,7,109,-9
COC(=O)c1ccccc1NC(=O)c1noc2c1CCC2,-14,5,.,87*,21,89*[fluorescence artefact?]
CCC(C)NC(=O)c1cn(C)c(=O)c2cc(OC)c(OC)cc12 (stereo not given),-15,4,.,-9,103,26
COc1ccc(OC)c2sc(NC(=O)c3ccc(Br)s3)nc12,-3,16,.,70*[fluorescence artefact?],126,82*[fluorescence artefact?]
CCOC(=O)c1sc(C)c2c(=O)n(CC(=O)c3ccc(Br)cc3)nnc12,-15,13,2,59*[fluorescence artefact?],112,-2
CC(C)(C)NC(=O)/C=N/O,4,-2,.,99*[fluorescence artefact?],102,3
CC(N=Cc1cccc(O)c1O)c1ccccc1 (stereo not given),-30,2,.,58*[fluorescence artefact?],84,17
CCC(=O)Nc1cccc(NC(=O)CN2CCN(c3ccccc3OC)CC2)c1,9,1,2,-18,106,-18
O=C(CSc1nc2c(c(=O)n1-c1ccc(Br)cc1)SCC2)Nc1nccs1,.,.,2,25,152,59*
C=CCn1c(COC)nnc1SCC(=O)c1ccc(F)cc1,-2,-2,2,-26,109,-22
Cc1ccc(-c2nn(CC(=O)Nc3ccc4c(c3)nc3n4CCOC3)c(=O)c3ccccc23)cc1,14,-5,16,54*[fluorescence artefact?],165,67*[fluorescence artefact?]
O=C1c2oc3ccccc3c(=O)c2C(c2ccc(Br)cc2)N1c1ncccn1 (stereo not given),.,.,.,27,316*,39
COc1ccccc1OCCSc1nc(N)cc(N)n1,.,.,-11,-10,104,-10
CCCCN1C(=O)C(NC(=O)c2cccnc2)(C(F)(F)F)C2=C1CC(C)(C)CC2=O (stereo not given),-2,3,2,5,97,-1
COc1ccc(C(=O)Nc2nnc(-c3ccco3)s2)cc1,22,-2,-2,30,463*[fluorescence artefact?],4
Cc1ccc(-n2ncc3c(=O)[nH]c(SCC(=O)N4CCCC4)nc32)cc1C,.,.,.,-7,115,0
CCOC(=O)c1c(C)[nH]c(C)c1C(=O)COC(=O)c1cc2ccccc2cc1O,62*,-4,.,.,.,.
SMILES,CD11b adhes inh,Mac1 fbg enh,FAK blocker,ERb coact inh,ERa coact pot,ERa SRC1 inh
O=C(Nc1cccnc1)c1cc(-c2cccs2)on1,.,.,-1,4,115,8
O=C1c2ccccc2C(=O)N1Cc1nc2ccccc2c(=O)n1Cc1ccco1,-24,42,.,58*[fluorescence artefact?],249*,59*[fluorescence artefact?]
Cc1cc2ccccc2nc1SCC(=O)N1c2ccccc2CC1C (stereo not given),10,1,1,0,101,1
COC(=O)c1ccccc1NC(=O)c1cc(-c2cccc(OC)c2)on1,.,.,.,17,156,25
CCN(CC)c1ccc(-c2nc3cnccn3c2NC2CCCC2)cc1,.,.,0,-12,84,-6
CCOc1cc(CNCCO)cc(Br)c1OCc1ccccc1Cl,74*,-7,-3,.,.,.
COc1ccc(C(=O)O/N=C(\C)c2ccccc2)cc1,29,-6,0,.,.,.
CSc1ccccc1C(=O)Nc1ccc2c(c1)OCCO2,-6,-2,1,2,93,12
CC(=O)c1cccc(NC(=O)Cc2cccs2)c1,-4,3,.,73*[fluorescence artefact?],29,84*
Cc1ccc(-n2cnnn2)c(S(=O)(=O)N2CCOCC2)c1,-4,-4,1,-28,92,-24
CCOC(=O)c1cnc(-n2nc(C)cc2C)nc1NCc1ccc2c(c1)OCO2,7,1,4,30,219*[fluorescence artefact?],34
CC1CC(C)CN(CC(C)(C)NS(=O)(=O)c2ccccc2)C1 (stereo not given),-7,-2,-2,-2,74,-5
Nc1ccc(NC(=O)c2cccs2)c(Cl)c1,-23,-1,3,-8,237*[fluorescence artefact?],-6
O=[N+]([O-])c1ccc(-c2nc(-c3cccs3)c(-c3cccs3)[nH]2)cc1,.,.,12,.,.,.
Clc1ccc(-c2nnc3sc(Cc4cccs4)nn23)cc1,-20,-1,.,33,83,35
O=C(NC1CCCCC1)c1noc2c1CCCCC2,-23,2,.,61*[fluorescence artefact?],72,50*[fluorescence artefact?]
Cc1cc(Cl)cc(C)c1OCCCCN1CCOCC1,-11,0,2,1,115,67*
CCCCNc1cc(=O)oc2ccccc12,.,.,0,-2,89,-5
Cc1cccc(NC(=O)c2cc(Cl)nc3ccccc23)c1,.,.,0,.,.,.
CCOC(=O)c1ccc2nc(NC(=O)c3cccs3)sc2c1,.,.,3,54*[fluorescence artefact?],106,78*[fluorescence artefact?]
CCc1nnc(NC(=O)CSc2nnc3scc(-c4ccc(C)cc4)n23)s1,.,.,3,3,106,1
O=C(COC(=O)CCCN1C(=O)c2ccccc2C1=O)Nc1ncc(Cl)cc1Cl,1,-2,5,58*[fluorescence artefact?],48,69*[fluorescence artefact?]
CCc1ccc(NC(=O)c2noc3c2CCCCC3)cc1,6,50,.,6,118,13
COCCCN1C(=O)C(=O)/C(=C(/O)c2ccc3c(c2)OCCO3)C1c1ccc(C(=O)OC)cc1 (stereo not given),-5,-1,-5,80*[fluorescence artefact?],68,77*[fluorescence artefact?]
CS(=O)(=O)N(CC(=O)Nc1ccccc1)Cc1ccc(Cl)cc1,-14,-3,1,-4,107,-6
COC(=O)c1ccc(Nc2nc(C)cc(=O)[nH]2)cc1,4,2,5,16,121,2

# Screens from PubChem BioAssay.
